# Measurements from PubChem BioAssay (NCI).
# This is part of a sample that, as a whole, favours compounds with a hit. Of some 79,000 tested, about 15% had one in any assay. Unmarked numbers belong to inactive results. Active and inactive are the calls of the source. Cut-off read from the data, not from the text of the source: active = growth inhibition above about 70%; inactive = the rest.
# How the values were obtained:
# [1] = NCI Yeast Anticancer Drug Screen. Data for the rad52 strain (AID 147);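 note: 0% = growth of vehicle-treated control cultures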; details: S. cerevisiae rad52 mutant growth inhibition, hits give high values
# Summary of the method: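 The repair-mutant yeast strain was incubated with compounds, then growth was read and inhibition derived relative to vehicle.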
# [2] = NCI Yeast Anticancer Drug Screen. Data for the wt1 strain (AID 149);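 note: 0% = growth of vehicle-treated wt1 cultures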; details: S. cerevisiae wt1 strain (SPY 50644) growth inhibition, hits give high values
# Summary of the method: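 The wt1 strain was treated with compounds, and growth was compared with vehicle-treated cultures to give inhibition.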
# [3] = NCI Yeast Anticancer Drug Screen. Data for the rad50EPP+ strain (AID 151);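 note: 0% = growth of vehicle-treated control cultures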; details: S. cerevisiae rad50 mutant strain, hits give high values
# Summary of the method: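 Vehicle-normalised growth inhibition; rad50EPP+ yeast strain, altered in DNA damage repair, compound-treated.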
# [4] = NCI Yeast Anticancer Drug Screen. Data for the mgt1 strain (AID 153); details: S. cerevisiae mgt1 mutant growth inhibition, hits give high values
# Summary of the method: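 Vehicle-normalized growth inhibition is determined in mgt1 yeast, a strain selected for a defined alteration in DNA repair or cell cycle control.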
# [5] = NCI Yeast Anticancer Drug Screen. Data for the rad50 strain (AID 155);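 note: 0% = growth of vehicle-only cultures of the same strain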; details: S. cerevisiae rad50 strain growth inhibition, hits give high values
# Summary of the method: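 Cells are treated with compound, grown, and their growth is then scored against vehicle-only cultures of the same repair-deficient yeast strain.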
# [6] = NCI Yeast Anticancer Drug Screen. Data for the mec2-1 strain (AID 157); details: S. cerevisiae mec2-1 strain, hits give high values
# Summary of the method: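 Mutant yeast (mec2-1) grown with compound; growth inhibition relative to vehicle control reported.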
# [7] = NCI Yeast Anticancer Drug Screen. Data for the rad14 strain (AID 159);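 note: 0% = growth of vehicle-treated control cultures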; details: S. cerevisiae rad14 strain growth inhibition, hits give high values
# Summary of the method: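 Readout: yeast growth inhibition, referenced to vehicle-only cultures. Strain bears a defined alteration in DNA damage repair.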
# [8] = NCI Yeast Anticancer Drug Screen. Data for the sgs1 mgt1 strain (AID 161);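 note: 0% = growth of cultures given vehicle only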; details: S. cerevisiae sgs1 mgt1 strain, hits give high values
# Summary of the method: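 Yeast cells carrying a defined DNA-repair defect were exposed to test compounds. Growth inhibition was measured relative to vehicle-treated controls.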
# [9] = NCI Yeast Anticancer Drug Screen. Data for the CLN2oe strain (AID 163);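 note: 0% = growth of vehicle-only control cultures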; details: S. cerevisiae CLN2oe strain, hits give high values
# Summary of the method: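 Compounds are applied to yeast harbouring a defined cell-cycle control change; reduced growth compared with vehicle-treated controls gives the value.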
# [10] = NCI Yeast Anticancer Drug Screen. Data for the cln2 rad14 strain (AID 165);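 note: 0% = growth equal to vehicle treated cultures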; details: S. cerevisiae cln2 rad14 strain, hits give high values
# Summary of the method: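 Readout is yeast growth inhibition versus vehicle-treated controls, using a strain with cln2 and rad14 alterations exposed to compound.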
# [11] = NCI Yeast Anticancer Drug Screen. Data for the bub3 strain (AID 167); details: S. cerevisiae bub3 mutant strain, hits give high values
# Summary of the method: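 Part of a panel of yeast mutants defective in DNA damage repair or cell cycle regulation. Each strain is grown with compound, and inhibition is calculated relative to solvent-treated cultures.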
# [12] = NCI Yeast Anticancer Drug Screen. Data for the wt2 strain (AID 169);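 note: 0% = growth of vehicle-treated yeast cultures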; details: S. cerevisiae wt2 strain growth inhibition, hits give high values
# Summary of the method: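 Against vehicle-treated controls, the growth of yeast exposed to each compound was compared, and the inhibition was recorded.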
# [13] = NCI Yeast Anticancer Drug Screen. Data for the mlh1 strain (AID 171);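 note: 0% = growth of vehicle-treated control cultures of the same strain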; details: S. cerevisiae mlh1 strain growth inhibition, hits give high values
# Summary of the method: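 Measured: yeast growth. Reference: vehicle-treated controls. Organism: strain with a defined alteration affecting DNA damage repair or cell cycle control, treated with compound.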
# [14] = NCI Yeast Anticancer Drug Screen. Data for the sgs1 strain (AID 173);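 note: 0% = growth of vehicle-only control cultures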; details: S. cerevisiae sgs1 mutant, hits give high values
# Summary of the method: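 Each compound was added to cultures of the altered yeast strain. Growth was recorded, and inhibition was derived by comparison with vehicle controls.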
# [15] = NCI Yeast Anticancer Drug Screen. Data for the mlh1 rad18 strain (AID 175); details: S. cerevisiae mlh1 rad18 strain growth inhibition, hits give high values
# Summary of the method: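 Genetically defined yeast (DNA repair-deficient) exposed to compounds; growth inhibition determined relative to vehicle.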
# [16] = NCI Yeast Anticancer Drug Screen. Data for the rad18 strain (AID 177); details: S. cerevisiae rad18 mutant growth inhibition, hits give high values
# Summary of the method: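 Vehicle-treated cultures served as the baseline for scoring compound-induced growth inhibition in DNA-repair-mutant yeast.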
# [17] = at 5.0 µM (retest, dose inferred, filed as 0.5)
# [18] = at 50.0 µM (retest, dose inferred, filed as 5.0)
structure (smiles),measurement,setting,value
Cc1c(C(=O)/C=C/c2ccccc2[N+](=O)[O-])[n+](=O)c2ccccc2n1[O-],growth inhibition,[1]; at 1.2 µM,78% (active)
same,growth inhibition,[1]; at 3.7 µM,90% (active)
same,growth inhibition,[1]; at 11.0 µM,93% (active)
same,growth inhibition,[1]; at 33.0 µM,93% (active)
same,growth inhibition,[1]; at 100.0 µM,93% (active)
same,growth inhibition,[2]; at 1.2 µM,-1%
same,growth inhibition,[2]; at 3.7 µM,22%
same,growth inhibition,[2]; at 11.0 µM,42%
same,growth inhibition,[2]; at 33.0 µM,49%
same,growth inhibition,[2]; at 100.0 µM,60%
same,growth inhibition,[3]; at 1.2 µM,41%
same,growth inhibition,[3]; at 3.7 µM,67%
same,growth inhibition,[3]; at 11.0 µM,77% (active)
same,growth inhibition,[3]; at 33.0 µM,76% (active)
same,growth inhibition,[3]; at 100.0 µM,79% (active)
same,growth inhibition,[4]; at 1.2 µM,10%
same,growth inhibition,[4]; at 3.7 µM,61%
same,growth inhibition,[4]; at 11.0 µM,93% (active)
same,growth inhibition,[4]; at 33.0 µM,94% (active)
same,growth inhibition,[4]; at 100.0 µM,96% (active)
same,growth inhibition,[5]; at 1.2 µM,66%
same,growth inhibition,[5]; at 3.7 µM,86% (active)
same,growth inhibition,[5]; [17],12%
same,growth inhibition,[5]; at 11.0 µM,90% (active)
same,growth inhibition,[5]; at 33.0 µM,91% (active)
same,growth inhibition,[5]; [18],84% (active)
same,growth inhibition,[5]; at 50.0 µM,97.5% (active)
same,growth inhibition,[5]; at 100.0 µM,92% (active)
same,growth inhibition,[6]; at 1.2 µM,12%
same,growth inhibition,[6]; at 3.7 µM,32%
same,growth inhibition,[6]; [17],2%
same,growth inhibition,[6]; at 11.0 µM,77% (active)
same,growth inhibition,[6]; at 33.0 µM,85% (active)
same,growth inhibition,[6]; [18],83% (active)
same,growth inhibition,[6]; at 50.0 µM,90.5% (active)
same,growth inhibition,[6]; at 100.0 µM,89% (active)
same,growth inhibition,[7]; at 1.2 µM,37%
same,growth inhibition,[7]; at 3.7 µM,61%
same,growth inhibition,[7]; at 11.0 µM,73% (active)
same,growth inhibition,[7]; at 33.0 µM,74% (active)
same,growth inhibition,[7]; at 100.0 µM,76% (active)
same,growth inhibition,[8]; [17],6%
same,growth inhibition,[8]; [18],98% (active)
same,growth inhibition,[8]; at 50.0 µM,98% (active)
same,growth inhibition,[9]; at 1.2 µM,12%
same,growth inhibition,[9]; at 3.7 µM,25%
same,growth inhibition,[9]; at 11.0 µM,41%
same,growth inhibition,[9]; at 33.0 µM,47%
same,growth inhibition,[9]; at 100.0 µM,66%
same,growth inhibition,[10]; [17],-4%
same,growth inhibition,[10]; [18],54%
same,growth inhibition,[10]; at 50.0 µM,94.5% (active)
same,growth inhibition,[11]; at 1.2 µM,-1%
same,growth inhibition,[11]; at 3.7 µM,42%
same,growth inhibition,[11]; [17],-3%
same,growth inhibition,[11]; at 11.0 µM,29%
same,growth inhibition,[11]; at 33.0 µM,33%
same,growth inhibition,[11]; [18],57%
same,growth inhibition,[11]; at 50.0 µM,94.2% (active)
same,growth inhibition,[11]; at 100.0 µM,29%
same,growth inhibition,[12]; at 1.2 µM,44%
same,growth inhibition,[12]; at 3.7 µM,85% (active)
same,growth inhibition,[12]; at 11.0 µM,91% (active)
same,growth inhibition,[12]; at 33.0 µM,84% (active)
same,growth inhibition,[12]; at 100.0 µM,94% (active)
same,growth inhibition,[13]; at 1.2 µM,25%
same,growth inhibition,[13]; at 3.7 µM,73% (active)
same,growth inhibition,[13]; at 11.0 µM,92% (active)
same,growth inhibition,[13]; at 33.0 µM,94% (active)
same,growth inhibition,[13]; at 100.0 µM,94% (active)
same,growth inhibition,[14]; at 1.2 µM,73% (active)
same,growth inhibition,[14]; at 3.7 µM,91% (active)
same,growth inhibition,[14]; at 11.0 µM,94% (active)
same,growth inhibition,[14]; at 33.0 µM,94% (active)
same,growth inhibition,[14]; at 100.0 µM,93% (active)
same,growth inhibition,[15]; [17],8%
same,growth inhibition,[15]; [18],94% (active)
same,growth inhibition,[15]; at 50.0 µM,98.2% (active)
same,growth inhibition,[16]; at 1.2 µM,84% (active)
same,growth inhibition,[16]; at 3.7 µM,90% (active)
same,growth inhibition,[16]; at 11.0 µM,92% (active)
same,growth inhibition,[16]; at 33.0 µM,92% (active)
same,growth inhibition,[16]; at 100.0 µM,93% (active)
COc1ccc2nc3cccc([N+](=O)[O-])c3c(NCCNCCN(C)C)c2c1,growth inhibition,[1]; at 1.2 µM,-4%
same,growth inhibition,[1]; at 3.7 µM,-3%
same,growth inhibition,[1]; at 11.0 µM,-6%
same,growth inhibition,[1]; at 33.0 µM,-4%
same,growth inhibition,[1]; at 100.0 µM,2%
same,growth inhibition,[2]; at 1.2 µM,-3%
same,growth inhibition,[2]; at 3.7 µM,-2%
same,growth inhibition,[2]; at 11.0 µM,-2%
same,growth inhibition,[2]; at 33.0 µM,-1%
same,growth inhibition,[2]; at 100.0 µM,3%
same,growth inhibition,[3]; at 1.2 µM,-4%
same,growth inhibition,[3]; at 3.7 µM,0%
same,growth inhibition,[3]; at 11.0 µM,0%
same,growth inhibition,[3]; at 33.0 µM,-4%
same,growth inhibition,[3]; at 100.0 µM,3%
same,growth inhibition,[4]; at 1.2 µM,0%
same,growth inhibition,[4]; at 3.7 µM,-3%
same,growth inhibition,[4]; at 11.0 µM,20%
same,growth inhibition,[4]; at 33.0 µM,-3%
same,growth inhibition,[4]; at 100.0 µM,5%
same,growth inhibition,[5]; at 1.2 µM,-4%
same,growth inhibition,[5]; at 3.7 µM,-5%
same,growth inhibition,[5]; [17],29%
same,growth inhibition,[5]; at 11.0 µM,-12%
same,growth inhibition,[5]; at 33.0 µM,-4%
same,growth inhibition,[5]; [18],97% (active)
same,growth inhibition,[5]; at 50.0 µM,74.7% (active)
same,growth inhibition,[5]; at 100.0 µM,1%
same,growth inhibition,[6]; at 1.2 µM,2%
same,growth inhibition,[6]; at 3.7 µM,-1%
same,growth inhibition,[6]; [17],5%
same,growth inhibition,[6]; at 11.0 µM,2%
same,growth inhibition,[6]; at 33.0 µM,-1%
same,growth inhibition,[6]; [18],97% (active)
same,growth inhibition,[6]; at 50.0 µM,73% (active)
same,growth inhibition,[6]; at 100.0 µM,8%
same,growth inhibition,[7]; at 1.2 µM,-2%
same,growth inhibition,[7]; at 3.7 µM,-2%
same,growth inhibition,[7]; at 11.0 µM,0%
same,growth inhibition,[7]; at 33.0 µM,1%
same,growth inhibition,[7]; at 100.0 µM,4%
same,growth inhibition,[8]; [17],72% (active)
same,growth inhibition,[8]; [18],93% (active)
same,growth inhibition,[8]; at 50.0 µM,68.2%
same,growth inhibition,[9]; at 1.2 µM,-1%
same,growth inhibition,[9]; at 3.7 µM,-2%
same,growth inhibition,[9]; at 11.0 µM,-11%
same,growth inhibition,[9]; at 33.0 µM,3%
same,growth inhibition,[9]; at 100.0 µM,12%
same,growth inhibition,[10]; [17],32%
same,growth inhibition,[10]; [18],99% (active)
same,growth inhibition,[10]; at 50.0 µM,77.7% (active)
same,growth inhibition,[11]; at 1.2 µM,-5%
same,growth inhibition,[11]; at 3.7 µM,4%
same,growth inhibition,[11]; [17],-33%
same,growth inhibition,[11]; at 11.0 µM,3%
same,growth inhibition,[11]; at 33.0 µM,-5%
same,growth inhibition,[11]; [18],50%
same,growth inhibition,[11]; at 50.0 µM,-5.3%
same,growth inhibition,[11]; at 100.0 µM,-5%
same,growth inhibition,[12]; at 1.2 µM,-2%
same,growth inhibition,[12]; at 3.7 µM,-4%
same,growth inhibition,[12]; at 11.0 µM,-3%
same,growth inhibition,[12]; at 33.0 µM,-3%
same,growth inhibition,[12]; at 100.0 µM,1%
same,growth inhibition,[13]; at 1.2 µM,-4%
same,growth inhibition,[13]; at 3.7 µM,-4%
same,growth inhibition,[13]; at 11.0 µM,-1%
same,growth inhibition,[13]; at 33.0 µM,-3%
same,growth inhibition,[13]; at 100.0 µM,3%
same,growth inhibition,[14]; at 1.2 µM,-1%
same,growth inhibition,[14]; at 3.7 µM,-1%
same,growth inhibition,[14]; at 11.0 µM,0%
same,growth inhibition,[14]; at 33.0 µM,-1%
same,growth inhibition,[14]; at 100.0 µM,2%
same,growth inhibition,[15]; [17],55%
same,growth inhibition,[15]; [18],96% (active)
same,growth inhibition,[15]; at 50.0 µM,66.5%
same,growth inhibition,[16]; at 1.2 µM,-5%
same,growth inhibition,[16]; at 3.7 µM,-3%
same,growth inhibition,[16]; at 11.0 µM,-4%
same,growth inhibition,[16]; at 33.0 µM,3%
same,growth inhibition,[16]; at 100.0 µM,6%
